Measurements: PubChem BioAssay (NCI)
This is part of a sample that, as a whole, favours compounds with a hit. Of some 83,000 tested, about 20% had one in any assay.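 Compound tested at a single concentration for 48 hours in 96-well plates; a percent growth value below 10 was scored as active.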 Values without a mark were called inactive. Active and inactive are the calls of the source.

Assays:
Assay in all cases: NCI-60 one-dose screen, 48 h (100 = growth as untreated, 0 = no growth, -100 = all killed)
HCT-15 colon = conditions: 10 µM unless noted
HT29 colon = conditions: 10 µM unless noted
SNB-75 CNS = conditions: 10 µM unless noted
U251 CNS = conditions: 10 µM unless noted
PC-3 prostate = conditions: 10 µM unless noted
SK-MEL-5 melanoma = conditions: 10 µM unless noted
UACC-62 melanoma = conditions: 10 µM unless noted
LOX IMVI melanoma = conditions: 10 µM
SK-MEL-28 melanoma = conditions: 10 µM unless noted
EKVX NSCLC = conditions: 10 µM unless noted
UO-31 renal = conditions: 10 µM unless noted
TK-10 renal = conditions: 10 µM unless noted
ACHN renal = conditions: 10 µM unless noted
CAKI-1 renal = conditions: 10 µM unless noted
A498 renal = conditions: 10 µM unless noted
CCRF-CEM leukemia = conditions: 10 µM unless noted
MOLT-4 leukemia = conditions: 10 µM unless noted
SK-MEL-2 melanoma = conditions: 10 µM unless noted

## CCCCSc1nc(NCCc2c[nH]c3ccccc23)c(C#N)c(-c2ccc(OC)cc2)n1
HCT-15 colon
  growth: 24.9%
HT29 colon
  growth: 25.1%
SNB-75 CNS
  growth: 65.4%
U251 CNS
  growth: 55.2%
PC-3 prostate
  growth: 23.2%
SK-MEL-5 melanoma
  growth: 46.2%
UACC-62 melanoma
  growth: 71.2%
LOX IMVI melanoma
  growth: 37.7%
SK-MEL-28 melanoma
  growth: 75.8%
EKVX NSCLC
  growth: 40.1%
UO-31 renal
  growth: 59.3%
TK-10 renal
  growth: 102%
ACHN renal
  growth: 66.6%
CAKI-1 renal
  growth: 53.6%
A498 renal
  growth: 103%
CCRF-CEM leukemia
  growth: 27.8%
MOLT-4 leukemia
  growth: 26.3%

## COc1ccc(-c2nc(SCC(C)C)nc(NCCc3c[nH]c4ccccc34)c2C#N)cc1
HCT-15 colon
  growth: 29.4%
HT29 colon
  growth: 35%
SNB-75 CNS
  growth: 74.1%
U251 CNS
  growth: 40.7%
PC-3 prostate
  growth: 24%
SK-MEL-5 melanoma
  growth: 37.2%
UACC-62 melanoma
  growth: 76.2%
LOX IMVI melanoma
  growth: 46.1%
SK-MEL-28 melanoma
  growth: 71.5%
SK-MEL-2 melanoma
  growth: 80.9%
EKVX NSCLC
  growth: 40.5%
UO-31 renal
  growth: 57.2%
TK-10 renal
  growth: 120%
ACHN renal
  growth: 69.5%
CAKI-1 renal
  growth: 54.1%
A498 renal
  growth: 97.4%
CCRF-CEM leukemia
  growth: 36.2%
MOLT-4 leukemia
  growth: 40.4%

## Cc1ccc(C(=O)CSc2nc3ccc(C)cc3c(=O)n2-c2ccc(F)cc2)cc1
HCT-15 colon
  growth: 84.6%
HT29 colon
  growth: 72.5%
SNB-75 CNS
  growth: 7.91% (active)
U251 CNS
  growth: 28.7%
PC-3 prostate
  growth: 74%
SK-MEL-5 melanoma
  growth: 72%
UACC-62 melanoma
  growth: 86.1%
LOX IMVI melanoma
  growth: 72.9%
SK-MEL-28 melanoma
  growth: 88.1%
SK-MEL-2 melanoma
  growth: 116%
EKVX NSCLC
  growth: 62.8%
UO-31 renal
  growth: 43.8%
TK-10 renal
  growth: 56.3%
ACHN renal
  growth: 19.3%
CAKI-1 renal
  growth: 53%
A498 renal
  growth: 19.6%
CCRF-CEM leukemia
  growth: 88%
MOLT-4 leukemia
  growth: 93.2%

## COc1ccc(N2N=C(c3ccc4c(c3)OCO4)CC2c2cccc(NC(=O)CCCNS(=O)(=O)c3ccc(F)cc3)c2)cc1 (centres undefined)
HCT-15 colon
  growth: 57.8%
HT29 colon
  growth: 61.3%
SNB-75 CNS
  growth: 50.6%
U251 CNS
  growth: 59.2%
PC-3 prostate
  growth: 42.5%
SK-MEL-5 melanoma
  growth: 48%
UACC-62 melanoma
  growth: 66.4%
LOX IMVI melanoma
  growth: 66.4%
SK-MEL-28 melanoma
  growth: 75.4%
SK-MEL-2 melanoma
  growth: 73.5%
EKVX NSCLC
  growth: 52.1%
UO-31 renal
  growth: 56.2%
ACHN renal
  growth: 59.2%
CAKI-1 renal
  growth: 49%
A498 renal
  growth: 67.6%
CCRF-CEM leukemia
  growth: 53.5%
MOLT-4 leukemia
  growth: 33.4%

## CC(=O)OC[C@@]1(C)C2CC[C@]3(C)C(CC=C4C5CC(C)(C)CC[C@]5(C(=O)Nc5ccc(C)cc5)CC[C@]43C)[C@@]2(C)C[C@@H](OC(C)=O)[C@@H]1OC(C)=O (some centres undefined)
HCT-15 colon
  growth: 35.1%
HT29 colon
  growth: 30.6%
SNB-75 CNS
  growth: 57%
U251 CNS
  growth: 40.7%
PC-3 prostate
  growth: 34.3%
SK-MEL-5 melanoma
  growth: 7.75% (active)
UACC-62 melanoma
  growth: 48.2%
LOX IMVI melanoma
  growth: 12.5%
SK-MEL-28 melanoma
  growth: 77.1%
SK-MEL-2 melanoma
  growth: 39.4%
EKVX NSCLC
  growth: 32.4%
UO-31 renal
  growth: 40.9%
ACHN renal
  growth: 38.9%
CAKI-1 renal
  growth: 45.8%
A498 renal
  growth: 67.1%
CCRF-CEM leukemia
  growth: 32.8%
MOLT-4 leukemia
  growth: 34.4%

## Cc1ccc(-n2c(-c3cc4ccccc4nc3Cl)noc2=O)cc1
HCT-15 colon
  growth: 39.1%
HT29 colon
  growth: 110%
SNB-75 CNS
  growth: 40.1%
U251 CNS
  growth: 83.7%
PC-3 prostate
  growth: 75.5%
SK-MEL-5 melanoma
  growth: 66.1%
UACC-62 melanoma
  growth: 56%
LOX IMVI melanoma
  growth: 85.1%
SK-MEL-28 melanoma
  growth: 97.1%
SK-MEL-2 melanoma
  growth: 80.9%
EKVX NSCLC
  growth: 47.5%
UO-31 renal
  growth: 72.4%
TK-10 renal
  growth: 122%
ACHN renal
  growth: 93.6%
CAKI-1 renal
  growth: 49.8%
A498 renal
  growth: 137%
CCRF-CEM leukemia
  growth: 84.6%
MOLT-4 leukemia
  growth: 76.5%

## CCCSc1nc(NCCc2c[nH]c3ccccc23)c(C#N)c(-c2ccc(OC)cc2)n1
HCT-15 colon
  growth: 21.8%
HT29 colon
  growth: 22.5%
SNB-75 CNS
  growth: 78.9%
U251 CNS
  growth: 41.5%
PC-3 prostate
  growth: 15.1%
SK-MEL-5 melanoma
  growth: 29.5%
UACC-62 melanoma
  growth: 71.7%
LOX IMVI melanoma
  growth: 37.1%
SK-MEL-28 melanoma
  growth: 71.4%
SK-MEL-2 melanoma
  growth: 75.5%
EKVX NSCLC
  growth: 32.5%
UO-31 renal
  growth: 41.8%
TK-10 renal
  growth: 82.9%
ACHN renal
  growth: 64.9%
CAKI-1 renal
  growth: 51%
A498 renal
  growth: 61.4%
CCRF-CEM leukemia
  growth: 25.7%
MOLT-4 leukemia
  growth: 26.1%

## CCC(C)(C)c1ccc(OCCCCN2CCN(c3ccncc3)CC2)cc1
HCT-15 colon
  growth: -1.1% (active)
HT29 colon
  growth: 6.61% (active)
SNB-75 CNS
  growth: 69.5%
U251 CNS
  growth: -11.8% (active)
PC-3 prostate
  growth: 19.3%
SK-MEL-5 melanoma
  growth: -99.4% (active)
UACC-62 melanoma
  growth: -74.5% (active)
LOX IMVI melanoma
  growth: -76.8% (active)
SK-MEL-28 melanoma
  growth: -6.03% (active)
SK-MEL-2 melanoma
  growth: 63.2%
EKVX NSCLC
  growth: 28%
UO-31 renal
  growth: 40.2%
TK-10 renal
  growth: 70.8%
ACHN renal
  growth: 68.9%
CAKI-1 renal
  growth: 43.5%
A498 renal
  growth: 88.9%
CCRF-CEM leukemia
  growth: 2.23% (active)
MOLT-4 leukemia
  growth: 1.66% (active)

## CC1(C)CC[C@]2(C(=O)Nc3ccc(F)cc3)CC[C@]3(C)C(=CCC4[C@@]5(C)C[C@@H](O)[C@H](O)[C@@](C)(CO)C5CC[C@]43C)C2C1 (some centres undefined)
HCT-15 colon
  growth: 24.1%
HT29 colon
  growth: 5.61% (active)
SNB-75 CNS
  growth: 81.7%
U251 CNS
  growth: 38.3%
PC-3 prostate
  growth: 11.2%
SK-MEL-5 melanoma
  growth: -47.6% (active)
UACC-62 melanoma
  growth: 35%
LOX IMVI melanoma
  growth: 26.5%
SK-MEL-28 melanoma
  growth: 52.9%
SK-MEL-2 melanoma
  growth: 45.9%
EKVX NSCLC
  growth: 32.3%
UO-31 renal
  growth: 29.8%
TK-10 renal
  growth: 58.6%
ACHN renal
  growth: 31.3%
CAKI-1 renal
  growth: 42.7%
A498 renal
  growth: 29.8%
CCRF-CEM leukemia
  growth: 18.2%
MOLT-4 leukemia
  growth: 5% (active)
